Screening results (PubChem BioAssay)
FH mod – Identification of activators of human fumarate hydratase by quantitative high-throughput screening; FH coupled MDH/diaphorase resazurin fluorescence, 15 min; Potency, µM (titrated, usually from 79.9 µM), inactives show at the highest dose activity change, negative = inhibition, hits mostly inhibitors; 54,000 tested, 0.22% active; further: potency means the concentration at half of the fitted maximal effect; on the % scale 0 is the no-effect control and ±100 the full control effect; the screen sought activators but most active calls are inhibition curves; nearly all actives have a fitted effect of over 45% in size
Target sequence (P07954 whole entry, looked up): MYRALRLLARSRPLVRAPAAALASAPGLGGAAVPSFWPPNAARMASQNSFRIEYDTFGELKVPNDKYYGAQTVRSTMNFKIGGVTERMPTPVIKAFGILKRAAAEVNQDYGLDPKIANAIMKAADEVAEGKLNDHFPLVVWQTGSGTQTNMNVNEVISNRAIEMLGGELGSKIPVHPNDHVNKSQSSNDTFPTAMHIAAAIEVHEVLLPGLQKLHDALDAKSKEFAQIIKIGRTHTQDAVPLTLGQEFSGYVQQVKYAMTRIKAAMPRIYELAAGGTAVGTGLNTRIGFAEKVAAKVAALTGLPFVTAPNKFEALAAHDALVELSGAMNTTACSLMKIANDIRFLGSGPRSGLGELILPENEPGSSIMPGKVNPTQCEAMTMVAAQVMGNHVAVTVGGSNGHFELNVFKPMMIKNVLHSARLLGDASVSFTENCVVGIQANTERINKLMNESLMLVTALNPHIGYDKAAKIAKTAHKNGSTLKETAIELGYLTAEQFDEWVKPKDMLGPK
SKOV3 invasion – ovarian cancer metastasis inhibition, 3D TME model | SKOV3ip1-GFP adhesion/invasion on 3D omental model, fluorescence | 46,000 tested, 0.1% active | Potency, µM (highest dose often 45.8 µM), for inactives: at the top dose activity change, negative = inhibition, hits mostly inhibitors;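 further: potency means the concentration at half of the fitted maximal effect; plate controls were DMSO wells for no effect and tomatine positive control wells for full effect; nearly all actives have a fitted effect of over 65% in size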
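Adhesion/invasion was scored as fixed GFP-labeled SKOV3ip1 cell counts (488/509 nm), normalized to DMSO and tomatine controls. Cancer cells in serum-free medium, with four compound doses (0.36-46 umol/L), sat 2 hr at RT then 16 hr at 37 C on a 48 hr fibroblast/mesothelial/ECM culture.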
GPR32 ag – agonists of human resolvin D1 receptor DRV1 (GPR32). O75388. CHO-K1 GPR32 beta-arrestin PathHunter luminescence, 90 min; zero percent set by DMSO-only wells. activation, % at 76.9 µM. 48,000 tested, 2.5% active;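 active means activation of at least 60% and not above a set upper limit, about 1 call in 100 departs from these limits; inconclusive means activation of 40% to 60%, or above that upper limit; inactive means activation under 40%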; further: 0% is about no effect
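Cells are plated overnight, treated with compounds in DMSO for 90 minutes at 37 °C, and developed with PathHunter detection reagent for 1 hour before luminescence is read; signal reflects beta-arrestin binding to GPR32 in engineered CHO-K1 cells.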
NTMT1 inh – NTMT1 methyltransferase inhibition. Potency, µM (series often up to 114 µM), for the others: at the highest dose activity change, negative = inhibition, usual class: inhibitors. AID 1645870. 59,000 tested, 2.5% active. NTMT1 MTase-Glo SAH luminescence, purified enzyme;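 further: potency means the concentration at half of the fitted maximal effect; plate controls were DMSO vehicle for no effect and no enzyme for full effect; nearly all actives have a fitted effect of over 65% in size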
Numbers without * were called inactive; ! = repeats disagree; [ ] = another dose, or the depositor's remark. Only some compounds are listed: those with a hit (about 3.8% of all), similar ones and a draw of the others. Unless noted, the call rests on the fitted dose curve; in most records, active means well fitted curve in the direction sought with a large enough effect; inconclusive means small, poorly fitted or top-dose-only effect, or another doubt; inactive means no such curve, though single readings can be large; an effect the other way counts as inactive or inconclusive.

Results for O=C(NCCc1csc(-c2cccnc2)n1)c1cccc(C(F)(F)F)c1 ?
FH mod: -5%; SKOV3 invasion: inactive; GPR32 ag: 68*; NTMT1 inh: -1%

Results for Cc1ccc(Nc2nc(C(N)=O)c(NC(=O)c3ccccc3Br)s2)cc1 ?
FH mod: -7%; SKOV3 invasion: inactive; GPR32 ag: 61*; NTMT1 inh: inconclusive

What do the screens show for `Cc1ccc(S(=O)(=O)Nc2cccnc2C(=O)Nc2nc(-c3ccccc3)cs2)cc1`?
NTMT1 inh: 23%

What do the screens show for `Cc1ccc(CNc2ncnc3c2cnn3-c2ccc(Cl)cc2)cc1`?
FH mod: 2%; SKOV3 invasion: -14%; GPR32 ag: -8; NTMT1 inh: 26%

What do the screens show for `CC(=O)c1ccc(N2CCN(C(=O)CCCn3c(=O)[nH]c4ccsc4c3=O)CC2)cc1`?
FH mod: -17%; SKOV3 invasion: 11%; GPR32 ag: 36; NTMT1 inh: -3%

What do the screens show for `Cc1ccc(C(C)C)c(O)c1`?
FH mod: -6%[53.3 µM]; GPR32 ag: 0; NTMT1 inh: -7%[57.5 µM]

What do the screens show for `COc1cc(N2CCOCC2)ccc1Nc1ncc(F)c(Nc2ccccc2NS(C)(=O)=O)n1`?
FH mod: -1%; NTMT1 inh: 9%[57.5 µM]

How did COc1ccc2nc(NC(=O)c3nc(S(=O)(=O)Cc4ccc(C)cc4)ncc3Cl)sc2c1 do in these assays?
FH mod: -8%; SKOV3 invasion: inconclusive; GPR32 ag: 0; NTMT1 inh: 36%

What do the screens show for `CCS(=O)(=O)N1CCc2cc(C(=O)NCCc3ccccc3)ccc21`?
FH mod: -10%; SKOV3 invasion: inactive; GPR32 ag: -8; NTMT1 inh: 89µM*

How did CCc1ccc(Nc2nc(N)nc(CSc3nc4ccccc4s3)n2)cc1 do in these assays?
FH mod: inconclusive; SKOV3 invasion: -15%; GPR32 ag: 35; NTMT1 inh: 89µM*

Results for N#C/C(=C\c1ccc(-c2ccc(C(=O)O)cc2)o1)C(=O)Nc1ccccc1C(=O)O ?
FH mod: 14µM*; SKOV3 invasion: -3%; GPR32 ag: -2; NTMT1 inh: 2%

Results for CCC(=O)Oc1ccc(/C=C(\C#N)c2nc3ccccc3[nH]2)cc1OC ?
FH mod: -7%; SKOV3 invasion: 2%; GPR32 ag: 31; NTMT1 inh: 25µM*

What do the screens show for `CCCn1cc(S(=O)(=O)c2ccc(CC)cc2)c(=O)c2cc(F)c(N3CCN(C)CC3)cc21`?
FH mod: -34%; SKOV3 invasion: 9%; GPR32 ag: 0; NTMT1 inh: -3%

Results for Cc1c(Cl)cccc1Nc1nc2ccc(C(=O)c3ccccc3)cc2n2cnnc12 ?
FH mod: -19%; SKOV3 invasion: 6%; GPR32 ag: -23; NTMT1 inh: 19%

How did Cc1ccc(N2CCN(S(=O)(=O)c3nnc(NC(=O)c4ccc(C(C)C)cc4)s3)CC2)cc1 do in these assays?
FH mod: 0%; SKOV3 invasion: 6%; GPR32 ag: 10; NTMT1 inh: 28%

Results for COc1cc2oc(=O)c(CC(=O)NCCc3ccccc3F)c(C)c2cc1OC ?
SKOV3 invasion: 9%; GPR32 ag: 77*

What do the screens show for `CSc1ncc(C(=O)N2CCN(c3cccc(C(F)(F)F)c3)CC2)c(C)n1`?
FH mod: -3%; SKOV3 invasion: -5%; GPR32 ag: 35; NTMT1 inh: 18%

Results for COc1ccc(CC(=O)NCCc2sc(-c3cccc(F)c3)nc2C)cc1 ?
FH mod: -5%; SKOV3 invasion: -1%; GPR32 ag: 98*; NTMT1 inh: -19%

How did Cc1ccc(C(=O)Nc2ccc3oc(-c4ccccc4C)nc3c2)cc1 do in these assays?
FH mod: -7%; SKOV3 invasion: 3%; GPR32 ag: 76*; NTMT1 inh: -3%

Results for Clc1cccc(C2=NC(c3cccs3)=Nc3ccc(Br)cc3N2)c1 ?
FH mod: inconclusive; SKOV3 invasion: -2%; GPR32 ag: -20; NTMT1 inh: 89µM*

Results for CN1CCN(c2nn3c(=O)c4ccccc4nc3s2)CC1 ?
NTMT1 inh: -19%

How did Cc1ccc(CNC(=O)N2CCC(CN3CCC(C)CC3)CC2)cc1 do in these assays?
FH mod: 18%; SKOV3 invasion: -6%; GPR32 ag: 3; NTMT1 inh: 2%

Results for Cc1ccc(C)c(Nc2nn3c(=O)c4cc5c(cc4nc3s2)OCO5)c1 ?
FH mod: -12%; SKOV3 invasion: 4%; GPR32 ag: 63*; NTMT1 inh: -2%

How did COc1ccc(C(=O)O)cc1Nc1nc2ccc(C)cc2n2cnnc12 do in these assays?
FH mod: inconclusive; SKOV3 invasion: -9%; GPR32 ag: -10; NTMT1 inh: 71µM*

How did Cc1ccc(Cn2cc(S(=O)(=O)c3ccccc3)c(=O)c3cc(F)c(N4CCOCC4)cc32)cc1 do in these assays?
FH mod: -15%; SKOV3 invasion: -3%; GPR32 ag: -11; NTMT1 inh: -20%

What do the screens show for `COc1ccc(OC)c(NC(=O)CSc2n[nH]c(-c3ccccc3Cl)n2)c1`?
FH mod: 7.9µM*; SKOV3 invasion: -2%; GPR32 ag: 13; NTMT1 inh: 0%

What do the screens show for `Cc1ccc(S(=O)(=O)Nc2cnccc2C(=O)Nc2nc(-c3ccccc3F)cs2)cc1`?
NTMT1 inh: -19%

How did CCOc1cc(Cl)c(S(=O)(=O)n2cc(C)nc2CC)cc1Cl do in these assays?
FH mod: inconclusive; SKOV3 invasion: inactive; GPR32 ag: 15; NTMT1 inh: 4%

What do the screens show for `Cc1c(-c2ccnc(Nc3cc(Br)cc(C(F)(F)F)c3)n2)sc(=O)n1C`?
FH mod: 8%; NTMT1 inh: 16%

Results for COC(=O)CN1C(=O)CSc2ccc(S(=O)(=O)N3CCOCC3)cc21 ?
SKOV3 invasion: -1%; GPR32 ag: -1

How did Cc1ccc(Cl)cc1-n1ncc2c(NCCc3ccccc3)ncnc21 do in these assays?
FH mod: -28%; SKOV3 invasion: 0%; GPR32 ag: 101*; NTMT1 inh: -1%

What do the screens show for `Cc1ccc(C(C)C)c(OCC(=O)Nc2cccc(NC(=O)c3ccco3)c2)c1`?
FH mod: inconclusive; SKOV3 invasion: -3%; GPR32 ag: 18; NTMT1 inh: -11%

How did Cc1cc(CN2CCN(c3ccccc3F)CC2)cs1 do in these assays?
FH mod: -21%; SKOV3 invasion: 1%; GPR32 ag: 102*; NTMT1 inh: 18%
